Measured values as given in PubChem BioAssay (Tox21).
Where “and” joins values, the source holds several entries; their conditions need not be identical. Identical values can stand only once. Results filed as inconclusive are left out. Entries that show only a call come without a potency. The source holds several records for some structures; these can differ, active in one and inactive in another. Calls of active or inactive are those of the source. Calls come from the whole dose curve; as a rule, active = well fitted curve in the direction sought with a large enough effect in the repeat runs; inconclusive = weak or mixed curves; inactive = no such curve, though single readings can be large; an effect the other way counts as inactive or inconclusive.

Legend:
[1] = A CellTox Green Cytotoxicity Assay to monitor cytotoxicity in HEK293 cells - 40 hour (AID 1224871); note: nearly all actives have a fitted effect of over 45% in size; note: potency is the fitted concentration of half-maximal effect
Procedure, shortened: (§1)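 Each value comes from one timepoint of a single continuous run in which HEK293 cells with CellTox Green were exposed to compound for up to 40 h at 37 C, dye fluorescence rising with cell death.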

[2] = qHTS RealTime-Glo MT Cell Viability Assay in HEK293 cells - 16 hour (AID 1224872); note: nearly all actives have a fitted effect of over 50% in size; note: potency is the fitted concentration of half-maximal effect
Procedure, shortened: (§2)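 Reads taken at 0, 8, 16, 24, 32 and 40 h from the same wells. HEK293 cells (600/well) carried RealTime-Glo reagents from seeding, with compound added after a 5 h settle at 37 C.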

[3] = qHTS RealTime-Glo MT Cell Viability Assay in HEK293 cells - 40 hour (AID 1224874); details: RealTime-Glo luminescence; max response: stronger effect = lower value; note: nearly all actives have a fitted effect of over 50% in size; note: potency is the fitted concentration of half-maximal effect
Procedure, shortened: (§3)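 qHTS format; HEK293 cells with NanoLuc/prosubstrate reagent, 37 C/5% CO2 for 5 h pre-dosing; compounds 23 nL in DMSO; luminescence at each time point reflects viable cells.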

[4] = A CellTox Green Cytotoxicity Assay to monitor cytotoxicity in HEK293 cells - 24 hour (AID 1224875); note: nearly all actives have a fitted effect of over 45% in size; note: potency is the fitted concentration of half-maximal effect
Procedure, shortened: as §1

[5] = A CellTox Green Cytotoxicity Assay to monitor cytotoxicity in HepG2 cells - 16 hour (AID 1224876); note: nearly all actives have a fitted effect of over 45% in size; note: potency is the fitted concentration of half-maximal effect
Procedure, shortened: (§4)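 Continuous culture of HepG2 cells with a membrane-impermeant DNA dye; rising fluorescence marks dead cells. Compound exposure lasted up to 40 h at 37 C, with reads every 8 h from 0 h.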

[6] = A CellTox Green Cytotoxicity Assay to monitor cytotoxicity in HepG2 cells - 24 hour (AID 1224878); note: nearly all actives have a fitted effect of over 45% in size; note: potency is the fitted concentration of half-maximal effect
Procedure, shortened: as §4

[7] = A CellTox Green Cytotoxicity Assay to monitor cytotoxicity in HepG2 cells - 40 hour (AID 1224879); note: nearly all actives have a fitted effect of over 40% in size; note: potency is the fitted concentration of half-maximal effect
Procedure, shortened: as §4

[8] = qHTS RealTime-Glo MT Cell Viability Assay in HEK293 cells - 0 hour (AID 1224880)
Procedure, shortened: as §3

[9] = A CellTox Green Cytotoxicity Assay to monitor cytotoxicity in HEK293 cells - 32 hour (AID 1224881); note: nearly all actives have a fitted effect of over 40% in size; note: potency is the fitted concentration of half-maximal effect
Procedure, shortened: as §1

[10] = A CellTox Green Cytotoxicity Assay to monitor cytotoxicity in HepG2 cells - 0 hour (AID 1224882); note: nearly all actives have a fitted effect of over 35% in size
Procedure, shortened: as §4

[11] = A CellTox Green Cytotoxicity Assay to monitor cytotoxicity in HepG2 cells - 32 hour (AID 1224883); note: nearly all actives have a fitted effect of over 50% in size; note: potency is the fitted concentration of half-maximal effect
Procedure, shortened: as §4

[12] = A CellTox Green Cytotoxicity Assay to monitor cytotoxicity in HEK293 cells - 8 hour (AID 1224884); note: nearly all actives have a fitted effect of over 35% in size; note: potency is the fitted concentration of half-maximal effect
Procedure, shortened: as §1

[13] = qHTS RealTime-Glo MT Cell Viability Assay in HepG2 cells - 16 hour (AID 1224885); note: nearly all actives have a fitted effect of over 50% in size; note: potency is the fitted concentration of half-maximal effect
Procedure, shortened: (§5)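 HepG2 suspension premixed with RealTime-Glo reagents is plated at 600 cells per well and left 5 h at 37 C/5% CO2. Compounds in DMSO then go in, and bioluminescence reflecting viable cell number is recorded over 40 h.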

[14] = qHTS RealTime-Glo MT Cell Viability Assay in HEK293 cells - 24 hour (AID 1224886); note: nearly all actives have a fitted effect of over 50% in size; note: potency is the fitted concentration of half-maximal effect
Procedure, shortened: as §2

[15] = qHTS RealTime-Glo MT Cell Viability Assay in HEK293 cells - 8 hour (AID 1224887); note: nearly all actives have a fitted effect of over 50% in size; note: potency is the fitted concentration of half-maximal effect
Procedure, shortened: as §3

[16] = A CellTox Green Cytotoxicity Assay to monitor cytotoxicity in HEK293 cells - 16 hour (AID 1224888); note: nearly all actives have a fitted effect of over 35% in size; note: potency is the fitted concentration of half-maximal effect
Procedure, shortened: as §1

[17] = qHTS RealTime-Glo MT Cell Viability Assay in HepG2 cells - 0 hour (AID 1224889); note: nearly all actives have a fitted effect of over 50% in size
Procedure, shortened: as §5

[18] = A CellTox Green Cytotoxicity Assay to monitor cytotoxicity in HepG2 cells - 8 hour (AID 1224890); note: nearly all actives have a fitted effect of over 45% in size; note: potency is the fitted concentration of half-maximal effect
Procedure, shortened: as §4

[19] = qHTS RealTime-Glo MT Cell Viability Assay in HepG2 cells - 32 hour (AID 1224877); note: nearly all actives have a fitted effect of over 55% in size; note: potency is the fitted concentration of half-maximal effect
Procedure, shortened: as §5

[20] = qHTS RealTime-Glo MT Cell Viability Assay in HepG2 cells - 8 hour (AID 1224873); note: nearly all actives have a fitted effect of over 55% in size
Procedure, shortened: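 Real-time viability: cells seeded at 600 per well together with NanoLuc and cell-permeant prosubstrate, compounds added after 5 h incubation. Luminescence tracked at 0, 8, 16, 24, 32 and 40 h of exposure.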

O.O.O.O.O.O.O.O=S(=O)([O-])[O-].[Co+2]
Potency [1]: inactive
Potency [2]: inactive
max response [3]: 0.267% (inactive)
Potency [4]: inactive
Potency [5]: inactive
Potency [6]: inactive
Potency [7]: inactive
Potency [8]: inactive
Potency [9]: inactive
Potency [10]: inactive
Potency [11]: inactive
Potency [12]: inactive
Potency [13]: inactive
Potency [14]: inactive
Potency [15]: inactive
Potency [16]: inactive

CCC[CH2][Sn]([CH2]CCC)([O]C(C)=O)[O]C(C)=O
Potency [1]: 0.278 µM (active)
Potency [2]: 0.0879 µM (active)
Potency [3]: 0.0698 µM (active)
Potency [4]: 1.24 µM (active)
Potency [5]: 1.24 µM (active)
Potency [6]: 0.312 µM (active)
Potency [7]: 248 nM (active)
Potency [8]: inactive
Potency [9]: 0.392 µM (active)
Potency [10]: inactive
Potency [11]: 0.221 µM (active)
Potency [12]: inactive
Potency [13]: 0.554 µM (active)
Potency [14]: 0.0879 µM (active)
Potency [16]: 4.4 µM (active)
Potency [17]: inactive
Potency [18]: inactive

C[C@]12C/C(=C/O)C(=O)C[C@@H]1CC[C@@H]1[C@@H]2CC[C@@]2(C)[C@H]1CC[C@]2(C)O
Potency [1]: 49.4 µM (active) and inactive
Potency [2]: inactive
max response [3]: -17.5% (inactive)
Potency [5]: inactive
Potency [19]: inactive
Potency [6]: inactive
Potency [8]: inactive
Potency [9]: 44.1 µM (active) and inactive
Potency [10]: inactive
Potency [12]: inactive
Potency [13]: inactive
Potency [14]: 49.4 µM (active) and inactive
Potency [15]: inactive
Potency [16]: inactive
Potency [17]: inactive
Potency [18]: inactive

Clc1ccc(C(Cl)(Cl)Cl)cc1Cl
Potency [1]: 33.9 µM (active)
Potency [2]: 33.9 µM (active)
Potency [3]: 33.9 µM (active)
Potency [4]: 33.9 µM (active)
Potency [5]: 47.9 µM (active)
Potency [6]: 47.9 µM (active)
Potency [7]: 47900 nM (active)
Potency [8]: inactive
Potency [9]: 33.9 µM (active)
Potency [10]: inactive
Potency [11]: 47.9 µM (active)
Potency [12]: 42.7 µM (active)
Potency [14]: 33.9 µM (active)
Potency [15]: 30.2 µM (active)
Potency [16]: 38.1 µM (active)
Potency [17]: inactive
Potency [18]: 47.9 µM (active)

O=c1c2ccccc2c(=O)c2c1cc(Cl)c1[nH]c3c([nH]c12)c(Cl)cc1c(=O)c2ccccc2c(=O)c13
Potency [1]: inactive
Potency [2]: inactive
Potency [4]: inactive
Potency [5]: inactive
Potency [19]: inactive
Potency [6]: inactive
Potency [7]: inactive
Potency [8]: inactive
Potency [9]: inactive
Potency [10]: inactive
Potency [11]: inactive
Potency [12]: inactive
Potency [13]: inactive
Potency [14]: inactive
Potency [15]: inactive
Potency [16]: inactive
Potency [17]: inactive

CO/N=C(\C(=O)OC)c1ccccc1CO/N=C(\C)c1cccc(C(F)(F)F)c1
Potency [1]: 6.92 µM (active)
Potency [20]: inactive
Potency [3]: 6.16 µM (active)
Potency [4]: inactive
Potency [5]: inactive
Potency [19]: inactive
Potency [6]: inactive
Potency [9]: inactive
Potency [10]: inactive
Potency [11]: inactive
Potency [13]: inactive
Potency [16]: inactive
Potency [17]: inactive
Potency [18]: inactive

Oc1cc(Cl)c(Cl)c(Cl)c1Cl
Potency [1]: inactive
Potency [20]: inactive
Potency [3]: 47.8 µM (active)
Potency [4]: inactive
Potency [5]: inactive
Potency [19]: inactive
Potency [6]: inactive
Potency [9]: inactive
Potency [10]: inactive
Potency [12]: inactive
Potency [13]: inactive
Potency [14]: 47.8 µM (active)
Potency [16]: inactive
Potency [17]: inactive
Potency [18]: inactive

CCN(CC)C(=S)S
Potency [1]: 17.5 µM (active) and 4.34 µM (active) and 9.77 µM (active)
Potency [2]: inactive
Potency [3]: 24.8 µM (active) and 4.34 µM (active) and 11 µM (active)
Potency [5]: inactive
Potency [19]: inactive and 21.9 µM (active)
Potency [6]: inactive and 7.72 µM (active) and 21.9 µM (active)
Potency [7]: 17.5 µM (active) and 6.13 µM (active) and 19.5 µM (active)
Potency [8]: inactive
Potency [9]: 17.5 µM (active) and 4.87 µM (active) and 11 µM (active)
Potency [10]: inactive
Potency [11]: inactive and 6.88 µM (active) and 21.9 µM (active)
Potency [12]: inactive
Potency [13]: inactive
Potency [14]: 4.87 µM (active) and 12.3 µM (active)
Potency [15]: inactive
Potency [16]: inactive
Potency [17]: inactive
Potency [18]: inactive

CNC(=O)O/N=C(\C)C(C)S(C)(=O)=O (stereo unspecified)
Potency [1]: inactive
Potency [2]: inactive
max response [3]: 1.59% (inactive)
Potency [4]: inactive
Potency [5]: inactive
Potency [19]: inactive
Potency [8]: inactive
Potency [9]: inactive
Potency [10]: inactive
Potency [12]: inactive
Potency [13]: inactive
Potency [14]: inactive
Potency [15]: inactive
Potency [16]: inactive
Potency [17]: inactive

CCC(C)Nc1c([N+](=O)[O-])cc(C(C)(C)C)cc1[N+](=O)[O-] (stereo unspecified)
Potency [1]: inactive
Potency [20]: inactive
Potency [4]: inactive
Potency [5]: inactive
Potency [19]: inactive
Potency [6]: inactive
Potency [7]: inactive
Potency [8]: inactive
Potency [9]: inactive
Potency [10]: inactive
Potency [11]: inactive
Potency [12]: inactive
Potency [13]: inactive
Potency [14]: inactive
Potency [16]: inactive
Potency [17]: inactive

C[C@H]1[C@H](c2ccc(Cl)cc2)SC(=O)N1C(=O)NC1CCCCC1
Potency [1]: inactive
Potency [2]: 38.9 µM (active)
Potency [3]: 43.6 µM (active)
Potency [4]: inactive
Potency [5]: inactive
Potency [6]: inactive
Potency [9]: inactive
Potency [10]: inactive
Potency [11]: inactive
Potency [13]: inactive
Potency [15]: 38.9 µM (active)
Potency [16]: inactive
Potency [17]: inactive
Potency [18]: inactive

CC(=O)[O-].CC(=O)[O-].O.O.O.[Pb+2]
Potency [1]: inactive
Potency [20]: inactive
max response [3]: -1.15% (inactive)
Potency [4]: inactive
Potency [5]: inactive
Potency [19]: inactive
Potency [6]: inactive
Potency [7]: inactive
Potency [8]: inactive
Potency [9]: inactive
Potency [10]: inactive
Potency [11]: inactive
Potency [12]: inactive
Potency [13]: inactive
Potency [15]: inactive
Potency [16]: inactive
Potency [17]: inactive
Potency [18]: inactive

O=C(O)[C@H](O)[C@@H](O)C(=O)O
Potency [1]: inactive
Potency [2]: inactive
Potency [4]: inactive
Potency [5]: inactive
Potency [19]: inactive
Potency [6]: inactive
Potency [7]: inactive
Potency [8]: inactive
Potency [9]: inactive
Potency [10]: inactive
Potency [11]: inactive
Potency [12]: inactive
Potency [13]: inactive
Potency [14]: inactive
Potency [15]: inactive
Potency [16]: inactive
Potency [17]: inactive
Potency [18]: inactive

CCC(OC(C)=O)C(CC(C)NC)(c1ccccc1)c1ccccc1 (stereo unspecified)
Potency [1]: 62.2 µM (active)
Potency [2]: 49.4 µM (active)
Potency [3]: 49.4 µM (active)
Potency [5]: 62.2 µM (active)
Potency [6]: 55.4 µM (active)
Potency [9]: 62.2 µM (active)
Potency [10]: inactive
Potency [11]: 55.4 µM (active)
Potency [14]: 55.4 µM (active)
Potency [16]: 62.2 µM (active)
